Four molecules from PubChem BioAssay can be followed below.

Experiment [1] can be described thus: blockers of polyQ-driven CASP3 activation – cell-based (AID 1583). The note with it: polyglutamine-induced caspase-3 activation, cell assay; stronger effect = higher value;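 tested at 10 µM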.
Experiment [2] is described as follows: yeast 75Q aggregation reduction – 75Q-TubU reporter (AID 1593). The settings on record: Yeast 75Q polyglutamine aggregation reporter.
A short description of experiment [3]: restoration of touch response, mutant HTT neurons – whole organism, C. elegans mechanosensory neurons, N-terminal huntingtin (AID 1599). The note with it: C. elegans polyQ-huntingtin mechanosensory neurons, stronger effect = higher value.
Experiment [4] can be described thus: blockers of cytochrome c efflux from mitochondria – biochemical, purified mitochondria (AID 1603).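 Note: mouse liver mitochondria challenged with calcium chloride; signal normalized to the plate average as 100%.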 The note with it: stronger effect = lower value.
Experiment [5] can be described thus: polyglutamine aggregate formation blockers (AID 1604). The settings on record: polyglutamine-induced protein aggregation inhibition assay; stronger effect = higher value; tested at 2.5 µM.
Experiment [6] in a line: glutamate transport activators, MN-1 cells, MN-1 cell line (AID 1612).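 Note: tested at 1 µM final; 0% = mean of DMSO vehicle wells on each plate; positive means more glutamate uptake than control and negative means less.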 The note with it: MN-1 motor neuron cells, stronger effect = higher value.
Experiment [7] is described as follows: GFP-Q80 aggregate reduction, neuronal-like cells, cell-based, NGF-treated PC12, GFPQ80 (AID 1614).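 Note: lower means fewer inclusions and 0 means no inclusions at all.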 The note with it: PC12 NGF-treated GFP-polyQ80 inclusion reduction.
Experiment [8] in a line: 75Q-TubH aggregate inhibition, S. cerevisiae, yeast (AID 1616). The settings on record: S. cerevisiae 75Q-TubH polyglutamine aggregation suppression; stronger effect = higher value.
Experiment [9] in a line: P. berghei load reduction in hepatocytes – cell-based, HepG2, luciferase luminescence, HepG2 viability, primary screen (AID 624349).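 Note: 100% = mean of DMSO negative control wells on the same plate.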 The settings on record: P. berghei liver stage in HepG2, luciferase luminescence, concentration not given here; parasite load remaining: stronger effect = lower value; viability: measured here: HepG2 viability without parasites.
In experiment [10] the target is 6-phosphogluconate dehydrogenase, decarboxylating (Homo sapiens) (UniProt P52209). In words: inhibition of human phosphogluconate dehydrogenase – biochemical, recombinant enzyme, NADPH absorbance, primary screen (AID 1159550;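 active = at least 20% inhibition of 6-phosphogluconate dehydrogenase activity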). The settings on record: recombinant 6PGD, NADPH absorbance 341 nm; at 10 µM; stronger effect = higher value.
A short description of experiment [11]: EMT-state selective cytotoxicity in co-culture – imaging, PC-3E GFP, TEM4-18 mCherry, primary screen (AID 1345086;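 active = compounds killing one labelled cell type while sparing the other, by normalised counts and ratio limits, not self-fluorescent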;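 for all read-outs here: cells exposed to compound for 72 h before imaging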;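 for red/green cell ratio (normalised): normalised mesenchymal count divided by normalised epithelial count so high means epithelial killing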). The note with it: PC-3E GFP / TEM4-18 mCherry co-culture, imaging cell counts, at 1 µM; for red/green cell ratio (normalised): actives lie on both sides, counts scaled to control wells, 1 = unselective.
Experiment [12] in a line: viability loss with induced miR-34 in A549 – imaging, A549 dox-inducible miR-34, nuclei and caspase counts, primary screen (AID 1347080;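 active = compounds whose cell count with miR-34 switched on is under 0.7 times the count with it off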). The note with it: A549 miR-34 inducible, Hoechst nuclei count, 48 h.
Experiment [13] in a line: compounds altering viability of human ES cells (AID 493140; call rule not given here;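 note: cells exposed to compounds for four days before counting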). The settings on record: human embryonic stem cell survival screen; stronger effect = higher value.
The nature of experiment [14]: MELAS cybrid and Rieske KO viability enhancers – cell-based, MELAS cybrids, Rieske KO mouse fibroblasts, CellTiter-Glo, primary screen (AID 1508586;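 active = mean z-score across replicates of 1.96 or higher in either the MELAS or the Rieske mutant cell line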;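 note: z relative to plate mean and SD of compound and empty wells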). The settings on record: low glucose.
Experiment [15] deals with NAD(+) hydrolase SARM1 (Homo sapiens) (UniProt Q6SZW1). As to the kind of experiment: blocking NAD cleavage by SARM1 SAM-TIR – cell lysate, NAD-Glo luminescence (AID 1508614;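 active = compound whose remaining NAD level is above about 45 nM, limit read from the data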;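 note: higher remaining NAD means stronger inhibition of SARM1 NADase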). The settings on record: SAM-TIR HEK293T lysate NADase, at 1 µM, stronger effect = higher value.
Experiment [16] addresses Mitogen-activated protein kinase 7 (Homo sapiens) (UniProt Q13164). In words: Gal4-ERK5 driven luciferase induction – cell-based, HTS, primary screen (AID 1508626;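 active = luciferase signal above three times the same-plate solvent-only control wells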;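 note: luciferase driven by Gal4-ERK5 fusion binding five Gal4 sites before minimal TATA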). The settings on record: HeLa Gal4-ERK5 transactivation, 18 h, at 5 µM, stronger effect = higher value.
Experiment [17] is described as follows: galactose survival enhancers in mitochondrial complex I cybrids – cell-based, galactose medium, ATP luminescence, primary screen (AID 1645843;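 active = z-score of at least 1.8 in each of two replicates, scored against plate mean and spread of sample wells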;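 note: positive z means more ATP and so rescue of galactose-driven cybrid death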). The note with it: complex I mutant cybrid cells, 72 h, stronger effect = higher value.
[18] abbreviates: measured here: epithelial PC-3E GFP cell survival.
The mark [19] stands for this setting: measured here: mesenchymal TEM4-18 mCherry cell survival.
Where [20] appears, read: stronger effect = lower value, cell number ratio, induced over uninduced.
Setting [21] is: measured here: relative caspase fold change +Dox/-Dox.
Setting [22] is: measured here: total cells with miR-34 induction, stronger effect = lower value.
[23] abbreviates: measured here: total cells without miR-34 induction.

The structures appear in SMILES notation. Where “and” joins values, the source holds several entries; their conditions need not be identical. Equal entries are not always repeated. For some of these results: Measured potencies and affinities stand elsewhere. Calls of active or inactive are those of the source. Cut-off read from the data, not from the text of the source, unless noted: active = parasite load remaining mostly below about 12% (no sharp cut-off); inactive = mostly above about 10%. Bridge positions count the residues as written; N and C are the ends. Square brackets hold non-standard residues; d marks the D form. Peptide text beside a SMILES is read from it. * marks the point of attachment. Octanoyl(6-Me) = CCC(C)CCCCC(=O)*; Dab = NCC[CH](N)C(=O)O

Chain of NAD(+) hydrolase SARM1 (Homo sapiens) (Q6SZW1 whole entry, looked up, the tested form may be a part): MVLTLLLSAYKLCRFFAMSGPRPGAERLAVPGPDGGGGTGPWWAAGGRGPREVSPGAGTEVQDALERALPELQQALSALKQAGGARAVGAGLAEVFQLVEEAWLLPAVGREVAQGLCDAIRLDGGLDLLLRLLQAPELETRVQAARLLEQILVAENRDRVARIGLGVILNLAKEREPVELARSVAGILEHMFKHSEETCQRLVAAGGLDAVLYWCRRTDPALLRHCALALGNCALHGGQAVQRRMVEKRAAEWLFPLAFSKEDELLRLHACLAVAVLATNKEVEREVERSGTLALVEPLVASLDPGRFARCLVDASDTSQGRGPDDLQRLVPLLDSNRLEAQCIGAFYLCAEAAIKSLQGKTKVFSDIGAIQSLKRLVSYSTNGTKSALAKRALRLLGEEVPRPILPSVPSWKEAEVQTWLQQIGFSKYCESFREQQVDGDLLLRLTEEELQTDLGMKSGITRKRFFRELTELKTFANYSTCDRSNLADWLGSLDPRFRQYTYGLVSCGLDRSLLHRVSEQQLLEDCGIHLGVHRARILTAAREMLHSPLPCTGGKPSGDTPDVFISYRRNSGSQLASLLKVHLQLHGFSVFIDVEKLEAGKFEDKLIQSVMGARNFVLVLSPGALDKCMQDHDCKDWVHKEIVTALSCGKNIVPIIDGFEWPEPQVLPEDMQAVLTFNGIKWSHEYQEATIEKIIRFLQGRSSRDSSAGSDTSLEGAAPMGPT
Chain of 6-phosphogluconate dehydrogenase, decarboxylating (Homo sapiens) (P52209 whole entry, looked up): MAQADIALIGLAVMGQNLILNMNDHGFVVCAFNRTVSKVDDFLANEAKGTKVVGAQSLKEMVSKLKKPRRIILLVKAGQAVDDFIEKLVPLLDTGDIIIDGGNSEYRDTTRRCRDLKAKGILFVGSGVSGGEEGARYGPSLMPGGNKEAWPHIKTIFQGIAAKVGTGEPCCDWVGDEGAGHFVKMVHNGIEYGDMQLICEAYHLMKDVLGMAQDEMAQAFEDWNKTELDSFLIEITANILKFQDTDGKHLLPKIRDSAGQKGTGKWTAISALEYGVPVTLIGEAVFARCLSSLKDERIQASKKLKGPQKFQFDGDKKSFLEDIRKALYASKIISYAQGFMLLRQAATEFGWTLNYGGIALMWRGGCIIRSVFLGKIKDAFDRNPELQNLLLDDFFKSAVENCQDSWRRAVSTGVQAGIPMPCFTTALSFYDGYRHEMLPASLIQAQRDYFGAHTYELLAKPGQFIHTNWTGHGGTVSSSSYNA
Chain of Mitogen-activated protein kinase 7 (Homo sapiens) (Q13164 whole entry, looked up, the tested form may be a part): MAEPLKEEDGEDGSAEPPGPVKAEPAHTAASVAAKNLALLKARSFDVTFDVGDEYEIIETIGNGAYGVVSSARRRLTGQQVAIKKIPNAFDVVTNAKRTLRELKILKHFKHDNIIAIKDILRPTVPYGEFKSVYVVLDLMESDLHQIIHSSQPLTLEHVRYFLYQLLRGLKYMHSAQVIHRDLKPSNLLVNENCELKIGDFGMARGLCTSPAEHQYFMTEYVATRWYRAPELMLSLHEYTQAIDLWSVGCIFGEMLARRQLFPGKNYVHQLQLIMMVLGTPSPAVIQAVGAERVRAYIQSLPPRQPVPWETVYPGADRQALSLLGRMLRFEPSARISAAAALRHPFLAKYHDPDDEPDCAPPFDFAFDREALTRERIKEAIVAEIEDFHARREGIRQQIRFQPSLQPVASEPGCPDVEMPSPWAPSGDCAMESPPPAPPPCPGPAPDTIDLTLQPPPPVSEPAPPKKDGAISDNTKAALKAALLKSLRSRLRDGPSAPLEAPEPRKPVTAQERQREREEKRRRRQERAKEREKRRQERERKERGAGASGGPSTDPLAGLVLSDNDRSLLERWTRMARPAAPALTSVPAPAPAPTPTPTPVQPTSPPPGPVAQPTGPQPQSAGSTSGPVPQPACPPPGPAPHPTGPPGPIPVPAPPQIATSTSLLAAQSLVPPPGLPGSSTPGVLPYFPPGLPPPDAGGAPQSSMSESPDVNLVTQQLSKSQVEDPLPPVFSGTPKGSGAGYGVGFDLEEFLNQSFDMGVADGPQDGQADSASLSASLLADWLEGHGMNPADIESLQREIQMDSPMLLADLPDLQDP

For the molecule `Cn1nnnc1SCC1=C(C(=O)O)N2C(=O)C(NC(=O)C(OC=O)c3ccccc3)C2SC1` (configuration not stated), the results for the inhibition in [1] and in experiment [10] were 20.1% and 0.99% (inactive), respectively. The molecule further registered a score in [2] of 1.46. This molecule showed a rescue above control in experiment [3] of -9.96. Moreover, the cytochrome c release ratio in experiment [4] is 1.54. Moreover, the inhibition of aggregation in experiment [5] was 91.6%. For the same molecule, in [6], the glutamate uptake change is -5.89%. This molecule also yielded an inclusion score in experiment [7] of 2. The aggregation suppression score in experiment [8] worked out at 1.26. Moreover, in experiment [9], the parasite load remaining is 85.6% (inactive) and 51.5% (inactive). In addition, in experiment [9], the viability was 73.8% and 102%. The red/green cell ratio (normalised) in [11] is 0.82 (inactive). For the same molecule, the normalised cell number is 1.29 in [11] (setting [18]) and 1.06 in [11] (setting [19]). Also, the values for the fold change in experiment [12] (setting [20]) and in [12] (setting [21]) were 0.922 (inactive) and 2.94, respectively. Further, the values for the cell count in experiment [12] (setting [22]) and in [12] (setting [23]) were 11600 and 12600, respectively.

With `CC(C(=O)O)c1cccc(Oc2ccccc2)c1` (configuration not stated), the inhibition in experiment [1] was -4.11%; in experiment [10], 15.8% (inactive). Moreover, the score in experiment [2] was 0.02. Besides, in experiment [3], the rescue above control is 4.41. Besides, the cytochrome c release ratio in experiment [4] was determined as 0.68. Also, the inhibition of aggregation in experiment [5] was 72.7%. The glutamate uptake change in experiment [6] was determined as 5.16%. The molecule also yielded an inclusion score in experiment [7] of 2. In addition, in experiment [8], the aggregation suppression score was 0.0306. Further, the survival in experiment [13] was 1.75 (inactive). Further, in [11], the red/green cell ratio (normalised) is 0.89 (inactive). The values for the normalised cell number in [11] (setting [18]) and in experiment [11] (setting [19]) were 1.13 and 1, respectively. Besides, the z-score was -0.0579 (inactive) and -0.205 (inactive) and 0.473 (inactive) in experiment [14] (MELAS cybrid survival, CellTiter-Glo 48 h, stronger effect = higher value); -0.141 and -0.109 and 0.281 in [14] (Rieske KO mouse fibroblast survival, CellTiter-Glo 72 h); 0.865 (inactive) in experiment [17]. Further, the remaining NAD in experiment [15] is 10 nM (inactive). The luciferase signal in experiment [16] is 72 AU (inactive).

`CCCCCCCCCc1ccc(OCCOCCOCCOCCOCCOCCOCCOCCOCCO)cc1`: in experiment [9], the parasite load remaining is -0.79% (active). Also, the viability in [9] was determined as 85%. The inhibition in [10] was -15.2% (inactive). Besides, the red/green cell ratio (normalised) in [11] was 1.03 (inactive). The normalised cell number in experiment [11] (setting [18]) was 1.14; in experiment [11] (setting [19]), 1.18. Also, the fold change in experiment [12] (setting [20]) was 0.78 (inactive); in experiment [12] (setting [21]) it was 2.5. Further, the results for the cell count in experiment [12] (setting [22]) and in [12] (setting [23]) were 2440 and 3120, respectively. The remaining NAD in experiment [15] was 10 nM (inactive). The luciferase signal in [16] is 40 AU (inactive).

Consider `CCC(C)CCCCC(=O)NC(CCN)C(=O)NC(C(=O)NC(CCN)C(=O)NC1CCNC(=O)C(C(C)O)NC(=O)C(CCN)NC(=O)C(CCN)NC(=O)C(CC(C)C)NC(=O)C(Cc2ccccc2)NC(=O)C(CCN)NC1=O)C(C)O` (configuration not stated) ({Octanoyl(6-Me)}-[Dab]T[Dab][Dab][Dab]FL[Dab][Dab]T; lactam 4-C; configuration not given here), for which the inhibition was 15% in experiment [1] and 11% (inactive) in experiment [10]. The same molecule returned a score in experiment [2] of 0.73. The molecule further registered a rescue above control in experiment [3] of 0. For the same molecule, the cytochrome c release ratio in experiment [4] is 7.61. The molecule further yielded an inhibition of aggregation in experiment [5] of 70.5%. The glutamate uptake change in experiment [6] was -11.7%. For the same molecule, in experiment [7], the inclusion score was 2. Also, the aggregation suppression score in experiment [8] came to 0.739. Further, the parasite load remaining in experiment [9] is 82.5% (inactive) and 41.4% (inactive). In experiment [9], the viability was 77.7% and 91.4%. Moreover, the red/green cell ratio (normalised) in experiment [11] was 1.23 (inactive). The figures for the normalised cell number in experiment [11] (setting [18]) and in experiment [11] (setting [19]) were 0.93 and 1.14, respectively. The fold change in [12] (setting [20]) was 0.886 (inactive); in experiment [12] (setting [21]), 2.98. Also, the values for the cell count in experiment [12] (setting [22]) and in experiment [12] (setting [23]) were 11700 and 13200, respectively. Besides, the remaining NAD in experiment [15] was 10 nM (inactive).
